This note sets out measurements from PubChem BioAssay (NCI).

Structures are written as SMILES. The panel holds about 83,000 compounds, 20% with a hit somewhere; the sample as a whole holds those more often.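 Values shown are percent growth following 48 h exposure of cells in 96-well plates to a single concentration of compound; below 10 was considered active.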 Values without a mark were called inactive. Active and inactive are the calls of the source.

Among the test systems are SK-MEL-2 melanoma; EKVX NSCLC; SN12C renal; UO-31 renal; TK-10 renal; ACHN renal; CAKI-1 renal; A498 renal; CCRF-CEM leukemia; MOLT-4 leukemia.
Holding throughout (assay): NCI-60 one-dose screen, 48 h (100 = growth as untreated, 0 = no growth, -100 = all killed)
Common to all, as to conditions: 10 µM unless noted

As to `O=C(C[n+]1ccn(CC(OCc2ccc(Cl)cc2Cl)c2ccc(Cl)cc2Cl)c1)c1ccc(F)cc1` (stereo not given), the growth in the test on SK-MEL-2 melanoma was -88% (active); in the test on EKVX NSCLC it was -77.8% (active); with SN12C renal, -93.5% (active); with UO-31 renal, 84.1%; in the test with TK-10 renal, -46.1% (active); in the test with ACHN renal, 26.5%. For the same compound, the growth in the test with CAKI-1 renal is 79.7%; in the test with A498 renal, -12.3% (active); in the test on CCRF-CEM leukemia it was -12.1% (active); with MOLT-4 leukemia it was -19.9% (active).

`CNc1cc(C(=O)O)nc(NC)n1`: the growth is 103% in the test with SK-MEL-2 melanoma; 97.1% in the test on EKVX NSCLC; 95.1% in the test on SN12C renal; 88.4% in the test on UO-31 renal; 99.2% in the test with TK-10 renal; 99.9% in the test with ACHN renal. For the same compound, the growth with CAKI-1 renal is 98.4%; with A498 renal, 79.7%; with CCRF-CEM leukemia, 100%; with MOLT-4 leukemia, 101%.

As to `CC(C)[C@H]1COC(=O)N1[C@@H]1C(=O)N([C@@H](CCC(=O)N2CCN(C3CCCC3)CC2)C(=O)N[C@@H]2CCCc3ccccc32)[C@@H]1/C=C/c1cccc(Cl)c1`, the growth in the test with SK-MEL-2 melanoma was 60%; in the test on EKVX NSCLC it was 58.8%; with SN12C renal, 59.6%; in the test with UO-31 renal it was 43.5%; in the test with TK-10 renal, 54.2%; with ACHN renal, 57.8%. Also, the growth with CAKI-1 renal is 59.3%; in the test on A498 renal, 27.9%; in the test with CCRF-CEM leukemia, 42%; in the test on MOLT-4 leukemia it was 24.1%.

Regarding `CCCCCCCCCCCCNC(=S)N/N=C/c1ccccc1O`, the growth in the test with SK-MEL-2 melanoma is 80.8%; with EKVX NSCLC it was 89.1%; in the test with SN12C renal, 69.4%; in the test with UO-31 renal, 37.6%; with TK-10 renal it was 128%; with ACHN renal, 77.1%. For the same compound, the growth with CAKI-1 renal is 65.4%; in the test with A498 renal it was 94.3%; in the test with CCRF-CEM leukemia it was 46.1%; with MOLT-4 leukemia, 52.4%.

`O=C(CCN1CCCCC1)c1ccc2ccccc2c1`: the growth was 102% in the test with SK-MEL-2 melanoma; 112% in the test with EKVX NSCLC; 96.7% with SN12C renal; 77.1% with UO-31 renal; 94.5% with TK-10 renal; 116% with ACHN renal. Also, the growth with CAKI-1 renal was 98.1%; in the test on A498 renal, 93.5%; in the test with CCRF-CEM leukemia it was 92.3%; with MOLT-4 leukemia it was 108%.

Turning to `CC(C)C1=NOC(=O)C1=Cc1cn(-c2cccnc2)nc1-c1ccccc1`, the growth with SK-MEL-2 melanoma is 111%; in the test on EKVX NSCLC, 100%; in the test on SN12C renal, 87.5%; in the test on UO-31 renal, 89.7%; in the test with TK-10 renal, 101%; in the test on ACHN renal, 99.2%. Also, the growth was 78% with CAKI-1 renal, 99.2% in the test on A498 renal, 11.4% in the test on CCRF-CEM leukemia and 11.8% in the test on MOLT-4 leukemia.

Take `O=C(Nc1ccc(C(=O)/C=C/c2ccc(N3CCOCC3)cc2)cc1)Nc1ccc([N+](=O)[O-])cc1`: the growth in the test on SK-MEL-2 melanoma was 97.6%; with EKVX NSCLC, 112%; in the test with SN12C renal, 97%; in the test on UO-31 renal it was 83.5%; in the test on TK-10 renal, 88.5%; in the test on ACHN renal, 94.4%. Besides, the growth in the test with CAKI-1 renal was 82.6%; in the test on A498 renal it was 5.47% (active); in the test with CCRF-CEM leukemia, 84.4%; in the test with MOLT-4 leukemia, 66.2%.

Regarding `Nc1nnc(CSc2nnc3n(Cc4ccccc4)c(=O)c4c5c(sc4n23)CCCC5)s1`, the growth was 109% with SK-MEL-2 melanoma; 93.2% in the test on EKVX NSCLC; 91.9% in the test with SN12C renal; 84.6% in the test on UO-31 renal; 113% in the test with TK-10 renal; 94.9% in the test with ACHN renal. Further, the growth in the test with CAKI-1 renal was 10%; in the test on A498 renal it was 103%; in the test on CCRF-CEM leukemia, 69.1%; in the test on MOLT-4 leukemia it was 71.1%.

On to `Nc1nc(Nc2ccccc2)c2ncn(Cc3cc4c(cc3Br)OCO4)c2n1`, for which the growth in the test with SK-MEL-2 melanoma was 36.9%; in the test with EKVX NSCLC, 44.7%; in the test with SN12C renal, 7.96% (active); in the test on UO-31 renal, 40.3%; with TK-10 renal, 35.1%; in the test with ACHN renal it was 16.9%. Further, the growth is 18.2% in the test on CAKI-1 renal, -3.53% (active) with A498 renal, 11.2% in the test with CCRF-CEM leukemia and 10.4% in the test on MOLT-4 leukemia.

As for `CCCCCn1c(C)cc(/C=C\c2ccc3cc(C)ccc3[n+]2C)c1C`, the growth in the test on SK-MEL-2 melanoma was -81.9% (active); in the test with EKVX NSCLC, -47.9% (active); in the test with SN12C renal, -90.3% (active); in the test with UO-31 renal, -61.4% (active); with TK-10 renal, -57.6% (active); in the test on ACHN renal it was -89.3% (active). Further, the growth with CAKI-1 renal is -80.3% (active); with A498 renal, -46% (active); in the test with CCRF-CEM leukemia, -13.3% (active); in the test on MOLT-4 leukemia, 7.02% (active).

In the case of `O=C(CCCCCCSc1nc(-c2ccc(Cl)cc2)cc(-c2ccc(Cl)cc2)n1)NO`, the growth in the test on SK-MEL-2 melanoma was 92.7%; in the test with EKVX NSCLC, 50.9%; in the test with SN12C renal, 26.1%; with UO-31 renal, 8.29% (active); with TK-10 renal, 30.7%; in the test on ACHN renal it was 15.5%. The growth was 13.4% with CAKI-1 renal, 81.8% in the test on A498 renal, 5.2% (active) in the test with CCRF-CEM leukemia and 11.4% in the test with MOLT-4 leukemia.

`COC(=O)[C@]1(C)CC[C@]2(C)CC[C@]3(C)C(=CC(=O)[C@@H]4[C@@]5(C)CCC(=O)NC(C)(C)[C@@H]5CC[C@]43C)[C@@H]2C1`: the growth in the test with SK-MEL-2 melanoma is -83.2% [100 µM] (active); with EKVX NSCLC, -45.1% [100 µM] (active); in the test with SN12C renal it was -81.1% [100 µM] (active); in the test with UO-31 renal it was -93.3% [100 µM] (active); in the test with TK-10 renal, -26.3% [100 µM] (active); in the test with ACHN renal, -39.8% [100 µM] (active). Moreover, the growth with CAKI-1 renal is -20% [100 µM] (active); in the test with A498 renal, -91.4% [100 µM] (active); in the test on CCRF-CEM leukemia it was -25.4% [100 µM] (active); in the test on MOLT-4 leukemia, -20.7% [100 µM] (active).
